Source: ChEMBL document CHEMBL1201862, “PubChem BioAssay data set” (2004)
Entries with a potency or affinity are not part of this list.

Assay: M. tuberculosis growth inhibition, dose response, 7H9 media, purified and synthesized compounds, set 5 (AID 504903); call rule not given here
Format: functional

Row | Structure (SMILES) | IC90
1 | Cc1[nH]c2ccccc2c1C(=O)COC(=O)c1ccc([N+](=O)[O-])s1 | > 50.5 µM (active)
2 | O=C(CSc1ccccn1)NC1CCCCC1 | > 100 µM (active)
3 | CNC(=O)CSc1nc2ccccc2c(=O)[nH]1 | > 100 µM (active)
4 | CCCc1cc(C(N)=S)ccn1 | > 100 µM (active)
